Data: PubChem BioAssay AID1159580 (chemical genetic matrix, 2015)
The whole screen tested about 5,500 compounds, of which about 2,000 (36%) were called active. Not shown: some 18% with an inconclusive outcome. No stated cut-off is given here; in the data, active means normalized growth mostly below about 0.91 (no sharp cut-off); inconclusive means no clear call, values can overlap the other calls; inactive means mostly above about 0.92. The list shows a part of the results.

Assay: chemical genetic growth profiling, strain panel (AID 1159580);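 further: tested at 20 µM; growth read once vehicle control cultures reached saturation at 30 °C; 1 = growth at the plate median or of vehicle wells; lower values mean less growth of the strain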
Conditions: S. cerevisiae deletion strains, growth OD

Measured: normalized growth

CCCOc1ccccc1-c1nc2n[nH]nc2c(=O)[nH]1
inactive: locus YAL013W, strain DEP1, hits give low values 0.99 | locus YAL021C, strain ccr4, hits give low values 0.965 | locus YAL026C, strain drs2, hits give low values 1.02 | locus YAL030W, strain snc1, hits give low values 0.995 | locus YAL040C, strain CLN3, hits give low values 1.05 | locus YBL061C, strain skt5, hits give low values 1 | locus YBR009C, strain hhf1, hits give low values 1.03 | locus YBR021W, strain FUR4, hits give low values 0.996 | locus YBR023C, strain chs3, hits give low values 1 | locus YBR171W, strain sec66, hits give low values 1.01 | locus YBR229C, strain ROT2, hits give low values 1 | locus YBR231C, strain swc5, hits give low values 1.02 | locus YBR279W, strain paf1, hits give low values 1.01 | locus YCL011C, strain gbp2, hits give low values 1.01 | locus YCL016C, strain dcc1, hits give low values 1.01 | locus YCL029C, strain bik1, hits give low values 1.01 | locus YCL061C, strain MRC1 (second series), hits give low values 0.993 | locus YCL061C, strain MRC1, hits give low values 1 | locus YCL069W, strain vba3, hits give low values 0.992 | locus YCR088W, strain abp1, hits give low values 1 | locus YDL005C, strain med2, hits give low values 1 | locus YDL035C, strain GPR1, hits give low values 1.02 | locus YDL040C, strain nat1, hits give low values 0.991 | locus YDL074C, strain BRE1, hits give low values 1.01 | locus YDL101C, strain DUN1, hits give low values 1.01 | locus YDL134C, strain PPH21, hits give low values 1.01 | locus YDL185W, strain tfp1, hits give low values 1.01 | locus YDL192W, strain arf1, hits give low values 1.01 | locus YDR001C, strain nth1, hits give low values 0.998 | locus YDR069C, strain doa4, hits give low values 1.02 | locus YDR101C, strain arx1, hits give low values 1 | locus YDR137W, strain rgp1, hits give low values 1 | locus YDR159W, strain sac3, hits give low values 1.03 | locus YDR162C, strain NBP2, hits give low values 1.01 | locus YDR195W, strain ref2 1.04 | locus YDR297W, strain sur2, hits give low values 1 | locus YDR318W, strain mcm21, hits give low values 1.01 | locus YDR334W, strain swr1, hits give low values 1.01 | locus YDR335W, strain msn5, hits give low values 1 | locus YDR363W, strain ESC2, hits give low values 0.985 | locus YDR388W, hits give low values 1.02 | locus YDR392W, strain spt3, hits give low values 0.956 | locus YDR502C, strain sam2, hits give low values 1.01 | locus YEL003W, strain gim4, hits give low values 1.01 | locus YEL037C, strain rad23, hits give low values 0.998 | locus YEL061C, strain CIN8 (second series), hits give low values 1 | locus YEL061C, strain CIN8, hits give low values 1.01 | locus YER002W, strain NOP16, hits give low values 1.01 | locus YER015W, strain faa2, hits give low values 1.01 | locus YER016W, strain bim1, hits give low values 1.01 | locus YER110C, hits give low values 1.01 | locus YER111C, strain swi4, hits give low values 1.01 | locus YER155C, strain BEM2 (second series), hits give low values 1.05 | locus YER155C, strain BEM2, hits give low values 1 | locus YER167W, strain BCK2, hits give low values 1.01 | locus YFR010W, strain ubp6, hits give low values 1.01 | locus YGL078C, strain dbp3, hits give low values 1.01 | locus YGL086W, strain mad1, hits give low values 1 | locus YGL167C, strain pmr1, hits give low values 1.01 | locus YGL173C, strain kem1, hits give low values 1.01 | locus YGL227W, strain vid30, hits give low values 1.01 | locus YGL240W, strain doc1, hits give low values 1.05 | locus YGL248W, strain PDE1, hits give low values 0.981 | locus YGL253W, strain hxk2, hits give low values 1.01 | locus YGR078C, strain PAC10, hits give low values 1.01 | locus YGR135W, strain pre9, hits give low values 1.01 | locus YGR229C, strain SMI1, hits give low values 1.01 | locus YGR252W, strain gcn5, hits give low values 1.03 | locus YHR013C, strain ard1, hits give low values 0.978 | locus YHR027C, strain rpn1, hits give low values 1 | locus YHR030C, strain SLT2, hits give low values 1 | locus YHR079C, strain IRE1 (second series), hits give low values 1.01 | locus YHR094C, strain hxt1, hits give low values 1.02 | locus YHR129C, strain ARP1, hits give low values 1 | locus YHR142W, strain chs7, hits give low values 0.953 | locus YHR200W, strain rpn10, hits give low values 1.01 | locus YIL066C, strain RNR3, hits give low values 1 | locus YIL073C, strain SPO22, hits give low values 1.08 | locus YIL125W, strain kgd1, hits give low values 1 | locus YIR030C, strain dcg1, hits give low values 1.01 | locus YJL092W, strain hpr5, hits give low values 1 | locus YJL095W, strain BCK1 (second series), hits give low values 1.01 | locus YJL095W, strain BCK1, hits give low values 0.994 | locus YJL115W, strain asf1, hits give low values 1 | locus YJL129C, strain trk1, hits give low values 0.992 | locus YJL134W, strain LCB3, hits give low values 1.01 | locus YJL154C, strain vps35, hits give low values 0.999 | locus YJL164C, strain tpk1, hits give low values 0.987 | locus YJL166W, strain qcr8, hits give low values 1.01 | locus YJL168C, strain set2, hits give low values 1.01
